Assay outcomes: PubChem, several laboratories
INS promoter inh – TRM-6 insulin promoter activity inhibition; AID 1273; TRM-6 cells (human fetal islet line), insulin promoter-eGFP reporter, imaging; reporter expression induced with tamoxifen; inhibition, % at 2 µM; hit rate 0.9% among 130,000;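 active = inhibition above the mean plus 3 SD, with well images judged a real hit on visual review, cut at about 60% in these data, passing the limit was not always enough; inconclusive = inhibition over the cutoff but images rejected on review; inactive = inhibition not above the cutoff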
sdo1 growth – sdo1-depleted yeast growth rescue; S. cerevisiae sdo1-depleted JHY4D growth rescue, OD600 30 h; hits give high values; pdr5 snq2 efflux-pump mutant strain; z-score at 10 µM; hit rate 0.21% among 140,000; AID 817;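 active = z-score above 3 at both the 24 hr and the 30 hr optical density reads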
ROMK mod – modulators of human ROMK potassium channel | P48048 | Tet-inducible ROMK, thallium flux fluorescence; actives lie on both sides | B-score at 10 µM | hit rate 2% among 130,000 | AID 1918;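 active = signal ratio slope over the read window, or its plate-corrected B-score, at least 3 SD from the plate mean, either direction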;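 note: B-score of the F/F0 ratio slope over 7 to 12 s after thallium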
Target sequence (P48048 whole entry, looked up): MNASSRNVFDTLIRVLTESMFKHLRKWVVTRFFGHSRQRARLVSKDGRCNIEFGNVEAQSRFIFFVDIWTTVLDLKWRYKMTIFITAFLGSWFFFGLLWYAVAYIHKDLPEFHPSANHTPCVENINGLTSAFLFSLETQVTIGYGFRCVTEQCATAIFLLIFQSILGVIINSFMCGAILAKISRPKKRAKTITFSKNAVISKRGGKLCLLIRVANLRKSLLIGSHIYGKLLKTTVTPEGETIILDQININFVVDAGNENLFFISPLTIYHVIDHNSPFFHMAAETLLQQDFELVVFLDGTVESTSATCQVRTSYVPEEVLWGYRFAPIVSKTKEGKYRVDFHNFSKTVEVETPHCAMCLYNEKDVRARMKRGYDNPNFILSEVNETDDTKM
Measles CPE – protection of cells from measles virus; Measles virus-infected cells, CPE protection, absorbance; protection (pct of control), % at 4 µM; hit rate 1.5% among 140,000; in the data active = protection mostly above about 24%, no sharp cut-off; inactive = mostly below about 26%
ROMK hit retest – confirmation of human ROMK potassium channel modulators; shares compounds with ROMK mod; ROMK thallium flux, fluorescence ratio; hits give low values; normalized thallium flux (F/F0 slope) at 10 µM; hit rate 54% among 3,000;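 active = Flux at 10 µM at least 3 SD below or above vehicle control mean in one or both replicates; inconclusive = no clear call, values can overlap the other calls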
Numbers stand for hits; . = inactive; ? = inconclusive; / = not tested or not shown. Sampled rows, rich in hits. Any-hit rate of the full collection: about 3%.

SMILES	INS promoter inh	sdo1 growth	ROMK mod	Measles CPE	ROMK hit retest
CC(C)CCNC(=O)NC(=O)COC(=O)C1=COCCO1	78	.	.	.	.
COc1cccc(/C(O)=C/c2nc3ccc(C(=O)NCCc4cccc(C)c4)cc3[nH]c2=O)c1	/	.	/	.	0.062
CCOc1ncccc1C(=O)N1CCN(c2cc(Cl)ccc2C)CC1	/	/	3.28	/	.
COc1cccc(-n2nnnc2S(C)(=O)=O)c1	.	.	-3.52	.	0.0626
O=C(COC(=O)CCc1nc2ccccc2c(=O)[nH]1)NC(=O)NC1CCCC1	.	.	.	.	/
C=CCc1ccccc1OCC(O)CN1CCN(c2ccc(C)cc2)CC1 (configuration not stated)	/	.	-2.59	/	0.0557
C=CCn1c(SCc2ccc(C(=O)Nc3nccs3)cc2)nnc1-c1ccc(C)c(Cl)c1	/	.	/	.	.
COc1ccc2cc(-c3[nH]ncc3CN3CCCN(c4ccccc4)CC3)ccc2c1	/	/	.	/	/
O=C(NN=C1CCCC1)C1COc2ccccc2O1 (configuration not stated)	/	/	.	/	/
CC(C)CCNC(=O)C(c1ccc(O)cc1)N(Cc1cccs1)C(=O)C1COc2ccccc2O1 (configuration not stated)	.	.	-2.8	.	0.061
Cc1n[nH]c(=O)n1-c1cccc(C(F)(F)F)c1	.	.	/	.	.
Cc1cccc2cc(CN(CC3CCCO3)C(c3nnnn3Cc3ccco3)C(C)C)c(=O)[nH]c12 (configuration not stated)	.	.	-3	.	.
CN1CCN(NC(=O)c2ccc(Cl)s2)CC1	/	/	.	/	/
N#C/C(=C/c1ccncc1)c1nc2ccccc2c(=O)[nH]1	/	/	-6.6	/	0.042
CCOC(=O)C1(C)NC(c2ccco2)C2C(=O)N(C)C(=O)C21 (configuration not stated)	/	/	.	/	/
COc1ccccc1OCC(=O)N(Cc1nc(-c2ccccc2)no1)C1CCCCC1	.	.	/	.	.
O=C(Nc1cccnc1)c1ccc(Cl)c(S(=O)(=O)N2CCCCCC2)c1	.	.	/	.	?
O=C(NC1CCCCC1)C(c1cccs1)N(Cc1cccs1)C(=O)c1ccco1 (configuration not stated)	/	.	/	.	/
COc1cc(NC(=O)c2cc(-c3cccc(O)c3)on2)cc(OC)c1OC	/	.	/	.	/
O=C(NCCN1CCOCC1)c1ccccc1[N+](=O)[O-]	/	.	3.1	.	.
Cc1ccc(N2C(=O)[C@@H]3C(c4cccnc4)=NO[C@@H]3C2=O)cc1	/	/	/	/	.
COc1ccc(NS(=O)(=O)c2cc(NC(=O)c3cc(F)c(F)c(F)c3F)ccc2N2CCCC2)cc1	/	/	/	/	.
CC(=O)Nc1ccc(S(=O)(=O)N2c3ccccc3C(C)=CC2(C)C)cc1	/	/	2.1	/	.
COc1ccc(C2C(C#N)=C(N)OC(C(C)(C)C)=C2C#N)cc1OC (configuration not stated)	/	.	-2.3	.	0.068
c1ccc(-c2csc3ncnc(NCc4ccccn4)c23)cc1	/	/	/	/	0.0558
SMILES	INS promoter inh	sdo1 growth	ROMK mod	Measles CPE	ROMK hit retest
COc1ccc(Nc2oc(COc3ccc(Cl)cc3)nc2C#N)cc1	.	.	/	.	/
COc1ccc(NC(=S)N(CCCN2CCN(C)CC2)Cc2cccs2)cc1	.	.	.	.	/
Cc1csc(NC(=O)c2cc(-c3ccccc3)nc3ccccc23)n1	/	.	/	.	.
CC(C)Cc1nnc(NC(=O)CCC(=O)N2CCN(c3ccccn3)CC2)s1	.	.	.	.	/
COc1cc2c(cc1OC)CN(CC(=O)Nc1ccc3c(c1)OC(F)(F)O3)CC2	.	.	2.5	.	.
COc1ccc(CNC(=O)C(c2ccco2)N(C(=O)CNS(=O)(=O)c2ccccc2)c2ccccc2C)cc1 (configuration not stated)	.	.	-5	.	0.045
CC(C)(C)C(=O)Nc1nnc(SCC(=O)NCc2ccco2)s1	/	.	/	.	/
Cc1cc(C2(c3ccc(O)c(C)c3)OC(=O)c3ccccc32)ccc1O	.	.	.	.	.
COc1cc2c(cc1OC)C(C)N(C(=O)c1cccs1)CC2 (configuration not stated)	/	/	.	/	/
Cc1nc(-c2ccc(S(=O)(=O)NCc3ccccn3)s2)cs1	/	/	.	/	/
CC(=O)c1c(OC(=O)c2ccco2)c2ccccc2n1C	/	.	/	.	/
COc1ccccc1C1SCCN1S(=O)(=O)c1cccc(C(F)(F)F)c1 (configuration not stated)	.	.	-4.34	.	0.0658
CCCCNC(=O)CS(=O)Cc1nc(-c2ccc(C)cc2)oc1C (configuration not stated)	/	.	/	.	/
CC(C)(C)c1cc(C(=O)NNc2cccc(Cl)c2)n(Cc2ccccc2)n1	/	/	/	/	0.0568
O=C(CSc1nc2c(c(=O)[nH]1)CCCC2)Nc1ccc(Cl)cc1F	/	.	/	.	/
CCC(OCC(O)CN1CCN(CCN2C(=O)c3cccc4cccc(c34)C2=O)CC1)c1ccccc1 (configuration not stated)	.	.	-3.6	.	0.059
COc1ccc(C(=O)OCCNC(=O)c2c(Cl)nc3ccccn23)cc1	.	.	/	.	0.059
CC(=O)Nc1ccc(/C=C(\C#N)C(=O)NC2CCCCC2C)cc1 (configuration not stated)	/	/	.	/	/
CCCOc1ccc2c(C)c(CC(=O)OC)c(=O)oc2c1	.	.	.	.	/
COc1ccc(NC(=O)N(Cc2cc3cc(C)ccc3[nH]c2=O)CC2CCCO2)cc1 (configuration not stated)	/	/	.	/	/
CC/C(=C\c1oc2cc3ccccc3cc2[n+]1CC)Nc1ccccc1	/	/	/	/	0.0549
C(#CCN1CCC(Cc2ccccc2)CC1)COCCOCc1ccccc1	.	.	-3	.	0.063
Cc1ccc(N2CCN(C(=S)Nc3ccccc3)CC2)cc1	/	/	.	/	/
CCCCCCCCCCOC(=O)C[N+](C)(C)C/C=C(/C)Cl	.	.	/	.	0.0572
c1ccc(Cc2nnc(N3CCCCC3)c3ccccc23)cc1	/	/	-2.25	/	0.0669
SMILES	INS promoter inh	sdo1 growth	ROMK mod	Measles CPE	ROMK hit retest
N#CC1=C(N)N(c2ccccc2)C(c2cccc([N+](=O)[O-])c2)C1(C#N)C#N (configuration not stated)	.	.	/	.	0.037
COc1cccc(Oc2nnnn2-c2ccccc2)c1	/	.	.	.	/
O=C(CSCc1ccccc1)NNC(=S)Nc1cccc(Cl)c1Cl	.	.	/	.	.
O=C1N=C(N2CCOCC2)S/C1=C/c1cccs1	.	.	/	.	/
COc1ccc(-c2[nH]n(-c3ccc([N+](=O)[O-])cc3)c(=O)c2C=NCCN2CCNCC2)cc1	.	/	-3	/	0.059
CC/C(=C\C1CCCCC1)C(NP(=O)(c1ccccc1)c1ccccc1)c1ccccc1 (configuration not stated)	.	.	.	.	/
COC(=O)N/N=C/c1ccc(OC(=O)c2ccco2)c(OC)c1	/	/	4.62	/	.
N#Cc1c(N)n(-c2ccccc2)c(=O)c2cc([N+](=O)[O-])ccc12	.	/	.	/	/
COc1ccccc1CNC(=O)c1ccc2c(=O)n(CCCN3CCCC3=O)c(=S)[nH]c2c1	.	/	.	/	/
COc1ccc(NC(=O)c2cc(-c3ccccc3OC)on2)cc1	/	.	.	.	/
CC(=O)c1c(C)[nH]c(C(=O)OC(C)C(=O)Nc2cc(S(=O)(=O)N3CCCCC3)ccc2Cl)c1C (configuration not stated)	.	.	.	.	/
Cc1ccc(N=Nc2[nH]c3ccccc3c2O)cc1	.	.	-4.82	.	0.0562
Cc1ccc(CNC(=O)C(=O)NCC2OCCN2C(=O)c2ccc(Cl)cc2)cc1 (configuration not stated)	.	.	.	.	/
O=C(CSc1nc2cc([N+](=O)[O-])ccc2n1-c1ccc(F)cc1)NC1CCS(=O)(=O)C1 (configuration not stated)	.	.	.	.	/
COc1ccc(C(=O)NN(C)c2nc(C(F)(F)F)nc3ccccc23)cc1	/	/	3.47	/	.
C=CCNc1nc(-c2cc3ccccc3o2)cs1	/	.	/	.	/
